Here are results for four compounds from PubChem BioAssay (EPA / NIEHS).

Settings in all cases: mRNA level, 48 h; actives raise or lower the signal
Read-out in experiment [1]: Cytochrome P450 (CYP2B6), CYP2B6 (gene 1555)
In words: LTEA_HepaRG_CYP2B6: Life Technologies and Expression Analysis (LTEA) Assay for Cytochrome P450 (CYP2B6) using HepaRG (AID 2283481). The essentials:
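Using 48 h treatment of HepaRG cells in serum-free induction medium, concentrations spanned half-log steps from 100 uM in 0.5% DMSO vehicle. CYP2B6 mRNA induction or loss is scored by qRT-PCR against DMSO.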

Read-out in experiment [2]: Cytochrome P450 2C19 (Homo sapiens) (UniProt P33261)
Briefly: LTEA_HepaRG_CYP2C19: Life Technologies and Expression Analysis (LTEA) Assay for CYP2C19 using HepaRG (AID 2283482). The essentials:
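Human HepaRG liver cells received test chemicals for 48 h (highest 100 uM, half-log dilutions in 0.5% DMSO). CYP2C19 mRNA induction or loss is read by multiplexed qRT-PCR and fitted in both directions versus vehicle.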

Read-out in another experiment: CYP2C8 (gene 1558)
Briefly: LTEA_HepaRG_CYP2C8: Life Technologies and Expression Analysis (LTEA) Assay for CYP2C8 using HepaRG (AID 2283483). The essentials: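 CYP2C8 expression measured by TaqMan qRT-PCR and normalized to three housekeeping genes. HepaRG cultures were treated for 48 h with an eight-point half-log series topping at 100 uM, vehicle 0.5% DMSO, duplicates; fitted both directions against DMSO.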

Read-out in a further experiment: CYP2C9 (gene 1559)
In words: LTEA_HepaRG_CYP2C9: Life Technologies and Expression Analysis (LTEA) Assay for CYP2C9 using HepaRG (AID 2283484). The essentials: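 CYP2C9 transcript level, quantified by TaqMan qRT-PCR against three housekeeping genes, was fitted bidirectionally relative to 0.5% DMSO. HepaRG cultures were treated 48 h, in duplicate, at eight half-log concentrations topping at 100 uM.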

Read-out in another experiment: CYP2E1 (gene 1571)
In words: LTEA_HepaRG_CYP2E1: Life Technologies and Expression Analysis (LTEA) Assay for CYP2E1 using HepaRG (AID 2283485). The essentials:
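Assay uses 48 h exposure of HepaRG hepatic cells, eight concentrations to 100 uM. Expression of CYP2E1 is quantified by TaqMan qRT-PCR with ACTB, GAPDH and POLR2A normalization; curves fitted in both directions relative to vehicle.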

Read-out in another experiment: CYP4A11 (gene 1579)
In words: LTEA_HepaRG_CYP4A11: Life Technologies and Expression Analysis (LTEA) Assay for CYP4A11 using HepaRG (AID 2283486). A digest of the protocol: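 Readout is CYP4A11 mRNA induction or suppression (qRT-PCR, ACTB/GAPDH/POLR2A normalization) in human HepaRG cells after 48 h chemical treatment, concentrations to 100 uM in 0.5% DMSO, fitted bidirectionally against vehicle.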

Read-out in experiment [3]: Cytochrome P450 3A4 (Homo sapiens) (UniProt P08684)
Briefly: LTEA_HepaRG_CYP3A4: Life Technologies and Expression Analysis (LTEA) Assay for CYP3A4 using HepaRG (AID 2283487). A digest of the protocol: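 Differentiated HepaRG cells in serum-free induction medium exposed in duplicate for 48 h to 8 half-log concentrations up to 100 uM in 0.5% DMSO. CYP3A4 mRNA measured by qRT-PCR normalized to ACTB, GAPDH and POLR2A; bidirectional fit versus DMSO.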

Read-out in experiment [4]: DNA damage-inducible transcript 3 (DDIT3), DDIT3 (gene 1649)
In words: LTEA_HepaRG_DDIT3: Life Technologies and Expression Analysis (LTEA) Assay for DNA damage-inducible transcript 3 (DDIT3) using HepaRG (AID 2283488). A digest of the protocol: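 Eight-point concentration-response (100 uM highest, half-log dilutions) in HepaRG, 48 h, duplicate wells. Endpoint: qRT-PCR mRNA, normalized (ACTB, GAPDH, POLR2A), bidirectional fitting with DMSO as baseline.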

Read-out in experiment [5]: Pro-epidermal growth factor (Homo sapiens) (UniProt P01133)
In words: LTEA_HepaRG_EGF: Life Technologies and Expression Analysis (LTEA) Assay for Epidermal growth factor (EGF) using HepaRG (AID 2283489). The essentials:
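EGF expression changes in human HepaRG cells are scored by bidirectional fitting relative to 0.5% DMSO controls. Chemicals are tested at eight half-log concentrations up to 100 uM for 48 h in serum-free induction medium.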

Read-out in experiment [6]: Early growth response protein 1 (EGR1) transcription factor, EGR1 (gene 1958)
Briefly: LTEA_HepaRG_EGR1: Life Technologies and Expression Analysis (LTEA) Assay for Early growth response protein 1 (EGR1) transcription factor using HepaRG (AID 2283490). A digest of the protocol:
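EGR1 transcript levels quantified by qRT-PCR (Fluidigm arrays) against three housekeeping genes after 48 h chemical exposure of HepaRG cells. Eight-point half-log series topping at 100 uM, 0.5% DMSO vehicle, analyzed for gain or loss.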

Read-out in experiment [7]: Cytochrome P450 3A7 (Homo sapiens) (UniProt P24462)
Briefly: LTEA_HepaRG_CYP3A7: Life Technologies and Expression Analysis (LTEA) Assay for CYP3A7 using HepaRG (AID 2283492). The essentials: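 Cells were thawed, plated, cultured 48 h, then treated for a further 48 h with chemicals (eight-point half-log series from 100 uM, 0.5% DMSO). RNA was isolated and CYP3A7 expression quantified by qRT-PCR normalised to ACTB, GAPDH and POLR2A.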

Read-out in the next experiment: CYP3A5 (gene 1577)
In words: LTEA_HepaRG_CYP3A5: Life Technologies and Expression Analysis (LTEA) Assay for CYP3A5 using HepaRG (AID 2283493). The essentials:
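Readout was CYP3A5 mRNA by qRT-PCR. HepaRG cultures were exposed for 48 h in serum-free induction medium to chemicals at up to 100 uM, and responses were fitted in both directions relative to DMSO vehicle.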

Read-out in experiment [8]: Fatty Acid-Binding Protein 1 (FABP1), FABP1 (gene 2168)
In words: LTEA_HepaRG_FABP1: Life Technologies and Expression Analysis (LTEA) Assay for Fatty Acid-Binding Protein 1 (FABP1) using HepaRG (AID 2283494). A digest of the protocol: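 FABP1 expression by TaqMan qRT-PCR, normalised to three housekeeping genes, in HepaRG cells after 48 h chemical treatment. Eight-point half-log series topping at 100 uM in 0.5% DMSO, duplicates; gain or loss fitted relative to vehicle.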

Read-out in experiment [9]: Cytochrome P450 4A22 (Homo sapiens) (UniProt Q5TCH4)
Briefly: LTEA_HepaRG_CYP4A22: Life Technologies and Expression Analysis (LTEA) Assay for Cytochrome P450 4A22 (CYP4A22) using HepaRG (AID 2283495). The essentials: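 Cryopreserved HepaRG cells, plated and cultured 48 h, then switched to serum-free induction medium and treated 48 h (duplicates, up to 100 uM, half-log steps, 0.5% DMSO). Expression change of CYP4A22 was fitted bidirectionally against vehicle.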

Read-out in experiment [10]: Cytochrome P450 7A1 (Homo sapiens) (UniProt P22680)
Briefly: LTEA_HepaRG_CYP7A1: Life Technologies and Expression Analysis (LTEA) Assay for Cytochrome P450 7A1 (CYP7A1) using HepaRG (AID 2283496). The essentials: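 Using 0.5% DMSO as vehicle and baseline, chemicals were tested in duplicate over an 8-point range from 100 uM on HepaRG cells for 48 h; qRT-PCR signals were normalised to ACTB, GAPDH and POLR2A.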

Read-out in experiment [11]: Glutathione S-Transferase (GSTA2), GSTA2 (gene 2939)
Briefly: LTEA_HepaRG_GSTA2: Life Technologies and Expression Analysis (LTEA) Assay for Glutathione S-Transferase (GSTA2) using HepaRG (AID 2283497). A digest of the protocol:
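GSTA2 transcript levels came from Fluidigm TaqMan qRT-PCR normalized to three housekeeping genes, fitted in both directions against DMSO. HepaRG cultures received chemicals for 48 h in serum-free induction medium (0.5% DMSO), 8 half-log concentrations up to 100 uM, duplicate.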

Read-out in experiment [12]: Glutamate-cysteine ligase catalytic (GCLC), GCLC (gene 2729)
Briefly: LTEA_HepaRG_GCLC: Life Technologies and Expression Analysis (LTEA) Assay for Glutamate-cysteine ligase catalytic (GCLC) using HepaRG (AID 2283498). A digest of the protocol:
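Expression by TaqMan qRT-PCR, normalized to three housekeeping genes (ACTB, GAPDH, POLR2A), with up- or down-regulation fitted against DMSO. HepaRG cells dosed in duplicate for 48 h with 8 half-log concentrations up to 100 uM, vehicle 0.5% DMSO.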

Read-out in experiment [13]: growth arrest and DNA damage 45 (GADD45G), GADD45G (gene 10912)
Briefly: LTEA_HepaRG_GADD45G: Life Technologies and Expression Analysis (LTEA) Assay for growth arrest and DNA damage 45 (GADD45G) using HepaRG (AID 2283499). The essentials: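 Human hepatic HepaRG line treated 48 h with chemicals (eight concentrations, half-log steps from 100 uM); transcript induction or repression of GADD45G scored by qRT-PCR versus DMSO vehicle.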

Read-out in experiment [14]: Ezrin (EZR), EZR (gene 7430)
Briefly: LTEA_HepaRG_EZR: Life Technologies and Expression Analysis (LTEA) Assay for Ezrin (EZR) using HepaRG (AID 2283491). A digest of the protocol: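 Differentiated human HepaRG cells, 48 h after plating, were exposed in serum-free induction medium for 48 hours to eight half-log concentrations up to 100 uM in 0.5% DMSO. EZR mRNA was measured by TaqMan qRT-PCR, normalized to ACTB, GAPDH and POLR2A, and fitted bidirectionally against DMSO.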

Read-out in experiment [15]: Glutamate-cysteine ligase regulatory (GCLM), GCLM (gene 2730)
Briefly: LTEA_HepaRG_GCLM: Life Technologies and Expression Analysis (LTEA) Assay for Glutamate-cysteine ligase regulatory (GCLM) using HepaRG (AID 2283500). The essentials: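 In this multiplexed HepaRG gene-expression assay, GCLM mRNA change after 48 h treatment (8 concentrations, max 100 uM) was scored against DMSO by bidirectional curve fitting.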

Each structure is given as a SMILES string. Activity calls are given as the source filed them. The calls were made as follows: active = hit-call score of the fitted dose curve at least 0.9, where 1 is the maximum; inactive = score below 0.9.

Sequence of Cytochrome P450 3A7 (Homo sapiens) (P24462 whole entry, looked up): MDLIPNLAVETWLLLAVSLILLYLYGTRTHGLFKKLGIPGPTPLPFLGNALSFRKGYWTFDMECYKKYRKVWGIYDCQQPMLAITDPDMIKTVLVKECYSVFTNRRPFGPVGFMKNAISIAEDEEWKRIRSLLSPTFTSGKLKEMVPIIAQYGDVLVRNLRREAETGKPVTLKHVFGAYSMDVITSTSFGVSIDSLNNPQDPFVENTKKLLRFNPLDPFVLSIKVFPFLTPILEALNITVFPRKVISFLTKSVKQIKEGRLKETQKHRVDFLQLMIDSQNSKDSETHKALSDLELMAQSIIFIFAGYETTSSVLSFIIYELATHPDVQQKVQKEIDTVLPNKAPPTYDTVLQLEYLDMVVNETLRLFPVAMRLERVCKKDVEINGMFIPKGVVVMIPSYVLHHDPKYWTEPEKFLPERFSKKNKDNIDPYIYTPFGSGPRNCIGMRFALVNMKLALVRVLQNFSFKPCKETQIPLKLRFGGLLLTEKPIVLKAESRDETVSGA
Sequence of Cytochrome P450 2C19 (Homo sapiens) (P33261 whole entry, looked up): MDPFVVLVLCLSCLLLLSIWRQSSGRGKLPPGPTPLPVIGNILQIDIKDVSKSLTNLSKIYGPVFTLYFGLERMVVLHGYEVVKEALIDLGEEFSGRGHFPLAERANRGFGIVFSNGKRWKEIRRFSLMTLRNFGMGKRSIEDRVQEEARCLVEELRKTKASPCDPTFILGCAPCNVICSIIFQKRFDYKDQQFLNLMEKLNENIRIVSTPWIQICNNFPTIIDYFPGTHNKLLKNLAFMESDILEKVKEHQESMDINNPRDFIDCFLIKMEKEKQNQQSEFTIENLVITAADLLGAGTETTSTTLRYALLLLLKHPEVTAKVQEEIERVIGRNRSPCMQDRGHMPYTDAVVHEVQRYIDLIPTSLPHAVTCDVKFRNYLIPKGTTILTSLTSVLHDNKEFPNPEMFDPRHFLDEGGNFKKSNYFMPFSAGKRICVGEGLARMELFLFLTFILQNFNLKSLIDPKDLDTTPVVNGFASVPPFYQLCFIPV
Sequence of Cytochrome P450 3A4 (Homo sapiens) (P08684 whole entry, looked up): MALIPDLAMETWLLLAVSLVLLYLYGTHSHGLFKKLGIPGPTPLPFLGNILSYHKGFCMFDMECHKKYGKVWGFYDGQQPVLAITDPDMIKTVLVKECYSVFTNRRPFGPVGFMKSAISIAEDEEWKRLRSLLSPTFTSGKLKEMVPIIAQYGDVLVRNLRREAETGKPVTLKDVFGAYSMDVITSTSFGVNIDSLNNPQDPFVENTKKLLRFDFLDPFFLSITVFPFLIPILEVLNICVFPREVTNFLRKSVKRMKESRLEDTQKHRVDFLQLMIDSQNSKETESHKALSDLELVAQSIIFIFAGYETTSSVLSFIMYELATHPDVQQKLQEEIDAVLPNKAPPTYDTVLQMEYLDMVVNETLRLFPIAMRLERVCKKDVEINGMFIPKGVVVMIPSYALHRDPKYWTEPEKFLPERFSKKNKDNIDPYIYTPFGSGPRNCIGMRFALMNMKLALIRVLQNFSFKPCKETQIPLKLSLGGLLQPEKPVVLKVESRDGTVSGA

In general, AC50 refers to the midpoint of the concentration-response curve, whichever way the signal moves. Turning to `CCCCCCCCn1sccc1=O`, the AC50 in experiment [1] was 87 µM (active); in experiment [2] it was 81.8 µM (active); with CYP2C8 (gene 1558), 85.9 µM (active); with CYP2C9 (gene 1559) it was 85.3 µM (active); with CYP2E1 (gene 1571), 84.2 µM (active); with CYP4A11 (gene 1579), 91.1 µM (active). Further, the AC50 is 81.4 µM (active) in [3]; 89.1 µM (active) in experiment [7]; 83.1 µM (active) with CYP3A5 (gene 1577); 78.9 µM (active) in experiment [9]; 82.2 µM (active) in [10]. In addition, the compound was called inactive in [4], in experiment [5], in [6], in experiment [8], in [11] and in experiment [12]. For the same compound, the call in experiment [13] was inactive.

Take `OCCOCCO`: the AC50 in experiment [1] is 0.128 µM (active). The call (in experiment [2]; in the experiment with CYP2C8 (gene 1558); in the experiment with CYP2C9 (gene 1559); with CYP2E1 (gene 1571); in the experiment with CYP4A11 (gene 1579); in experiment [3]) was inactive. For the same compound, the outcome in experiment [4], in experiment [5], in experiment [6], in experiment [14], in [7] and in experiment [8] was inactive. The compound was classed as inactive in [9], in experiment [10], in [11], in experiment [12], in [13] and in experiment [15].

As to `O=P(OCCCl)(OCCCl)OCCCl`, the AC50 in [1] was 10.2 µM (active); in the experiment with CYP2E1 (gene 1571), 25.7 µM (active). The compound was classed as inactive (in experiment [2]; in the experiment with CYP2C8 (gene 1558); in the experiment with CYP2C9 (gene 1559); in the experiment with CYP4A11 (gene 1579); in [3]; in experiment [4]). The compound was classed as inactive (in experiment [5]; in experiment [6]; in experiment [7]; with CYP3A5 (gene 1577); in [8]; in experiment [9]). For the same compound, the result in experiment [10], in experiment [11], in experiment [12], in experiment [13] and in experiment [15] was inactive.

As to `CCCCOC(=O)c1ccccc1C(=O)OCc1ccccc1`, the compound was called inactive (in experiment [1]; in experiment [2]; in the experiment with CYP2C8 (gene 1558); in the experiment with CYP2C9 (gene 1559); in the experiment with CYP2E1 (gene 1571); with CYP4A11 (gene 1579)). Further, the compound was called inactive in experiment [3], in experiment [4], in experiment [5], in [6], in experiment [14] and in experiment [7]. Further, the outcome in [8], in experiment [9], in [10], in experiment [11], in [12] and in experiment [13] was inactive. In addition, the result in [15] was inactive.
